Results from PubChem BioAssay (NCATS).
Records with an inconclusive call do not appear. A number with no mark means an inactive call. Active and inactive are the calls of the source. Calls follow the shape of the dose curve; as a rule, active = well fitted cell-killing curve with a large enough effect; inconclusive = small, poorly fitted or top-dose-only effect; inactive = no such curve, though single readings can be large or run the other way.

Test: qHTS of pediatric cancer cell lines to identify multiple opportunities for drug repurposing: Primary screen for Saos-2 cells (AID 1347097); also: nearly all actives have a fitted effect of over 40% in size
Settings: Saos-2 viability, CellTiter-Glo ATP luminescence, 48 h; series mostly up to 46 µM; activity change, negative = cytotoxic: at the top concentration
From the text: Drug repurposing or repositioning has been offered as a strategy for drug development in oncology programs. This approach has special potential for childhood cancers and other rare or orphan diseases, where the expected return on new drug development has been a disincentive to pharmaceuticals. […] In this project we exploit the poly-pharmacology of drugs to discover new indications via phenotypic screening of a panel of 19 well-characterized cell lines derived from solid tumors seen in children and adolescents. The goal is to identify approved drugs with previously unrecognized anticancer properties that has the potential to reveal new mechanisms and biological processes involved in carcinogenesis or drug resistance. We employed a titration-based paradigm (quantitative high-throughput screening or qHTS), where all compounds were tested at multiple concentrations for their effect on cell viability. Concentration-response curves (CRCs) were derived directly from the primary screen, and both potency and efficacy values were used to identify compounds with robust bioactivity profiles. We screened the NIH Chemical Genomics Center (NCGC) Pharmaceutical Collection (NPC) and Mechanism Interrogation Plate (MIPE) small molecule collections of approved and investigational compounds against these cell lines; and measured metabolically active cells after 48 hours of compound treatment as a proxy for cell viability. […] Assay Submitter: Nathalia J. Martinez, National Center for Advancing Translational Sciences, National Institutes of Health, Rockville, MD, USA; email: natalia.martinez@nih.gov Shen, M et al. Quantitative high-throughput phenotypic screening of pediatric cancer cell lines identifies multiple opportunities for drug repurposing. Oncotarget 2017 Dec 19;9(4):4758-4772. PMID 29435139.
The cells were obtained from University of North Carolina (UNC), Pediatric Preclinical Testing Program (PPT), and Coriell Institute (CI). qHTS cell viability assay: Cells were assayed in growth media at a density of 500-1,000 cells/well. Five microliters of cells were dispensed into 1,536-well, white, solid-bottom, TC-treated plates (Greiner Bio One) using a multidrop dispenser and incubated at 37 degrees C, 5% CO2, under a humidified atmosphere for 5 hours. Twenty-three nanoliters of compounds and controls (neutral control DMSO or positive control bortezomib at final concentration of 2.3 µM) were subsequently transferred by Kalypsys pintool. For primary screens, the MIPE collection was tested at 11-point dilutions (final concentrations range from 0.78 nM to 46 µM) and the NPC collection at 8-point dilutions (final concentrations range from 0.59 nM to 46 µM). Compounds tested in follow-up screens were assayed at 11-point dilutions. Cells were incubated for 48 hours, followed by addition of 3 µL of CellTiter-Glo (Promega). After a 15 min incubation at room temperature, samples were analyzed for luminescence intensity using a ViewLux High-throughput CCD imager equipped with clear filters.
% is scaled to controls: 0 for no effect and ±100 for the full control effect; potency is read from the fitted curve at half-maximal effect.

Going from `O=[N+]([O-])c1cncn1CCN1CCOCC1` to `O=C1[C@@H]2[C@H]3CC[C@H](C3)[C@@H]2C(=O)N1CCCCN1CCN(c2ncccn2)CC1`, the “activity change, negative = cytotoxic” value falls from 42.7% to -10.4%.

First: Nc1ccc(C(=O)N2CC3CC(CN(Cc4ccccc4)C3)C2)cc1
Second: O=C(CCC1CCN(Cc2ccccc2)CC1)c1ccc2c(c1)NCCCC2
The “activity change, negative = cytotoxic” value of the first is higher: 7.11% for the first, -24.5% for the second.

First: O=C(O)c1[nH]n(-c2ccc(S(=O)(=O)O)cc2)c(=O)c1N=Nc1ccc(S(=O)(=O)O)cc1
Second: CCO[C@H](Cc1ccc(OCCc2ccc(OS(C)(=O)=O)cc2)cc1)C(=O)O
The “activity change, negative = cytotoxic” value of the first is higher: 10.7% for the first, -2.73% for the second.

First: Cc1cccc(C)c1NC(=O)c1cc(S(N)(=O)=O)c(Cl)cc1O
Second: Cc1cccc(C)c1NC(=O)c1ccc(N)cc1
The “activity change, negative = cytotoxic” value of the first is lower: -9.71% for the first, 3.24% for the second.

First: CCOC(=O)NNc1ccc(N(CC)CC(C)O)nn1 (stereo not given)
Second: CCN(CC)CC(=O)Oc1ccc(NC(C)=O)cc1
The “activity change, negative = cytotoxic” value of the first is lower: -28.4% for the first, 19.8% for the second.

Going from `O=C(CCCl)NCc1ccccc1` to `CC(=O)c1cc2ccccc2s1`, the “activity change, negative = cytotoxic” value rises from -1.52% to 21.1%.

Compared with `CCCCC(O)/C=C(C)/C=C/C=C/C(=O)N1CCCC1=O` (stereo not given), `CCCCC(=O)OCC(=O)[C@H]1[C@H](C)C[C@H]2[C@@H]3C[C@H](F)C4=CC(=O)C=C[C@]4(C)[C@@]3(F)[C@@H](O)C[C@@]21C` is higher in “activity change, negative = cytotoxic” value: -5.22% for the first, 4.18% for the second.

Going from `O=C(O)[C@@H](O)[C@H](O)[C@H](O)[C@@H](O)C(=O)O` to `C/C(=N/NC(=O)c1ccncc1)C(=O)O`, the “activity change, negative = cytotoxic” value rises from -9.45% to 18.7%.

First: CCCc1ccc(OCC(=O)N2CCN(C(=O)COc3ccc(CCC)cc3OC)CC2)c(OC)c1
Second: NC(=O)COCCN1CCN(C(c2ccccc2)c2ccc(Cl)cc2)CC1 (stereo not given)
The “activity change, negative = cytotoxic” value of the first is lower: -9.32% for the first, 1.86% for the second.

Compared with `CCn1ccc(NS(=O)(=O)c2ccc(N)cc2)nc1=O`, `CC(=O)N(c1onc(C)c1C)S(=O)(=O)c1ccc(N)cc1` is higher in “activity change, negative = cytotoxic” value: -4.91% for the first, 23.8% for the second.

Compared with `CC(C)C[C@H](NC(=O)CNC(=O)[C@H](Cc1ccc(O)cc1)NC(=O)[C@H](CO)NC(=O)[C@H](Cc1c[nH]c2ccccc12)NC(=O)[C@H](Cc1cnc[nH]1)NC(=O)[C@@H]1CCC(=O)N1)C(=O)N[C@@H](CCCN=C(N)N)C(=O)N1CCC[C@H]1C(=O)NCC(N)=O` (stereo in doubt), `CC1CC(=O)NN=C1c1ccc(NCC(C)(C)NCC(O)COc2cc(Cl)ccc2C#N)cc1` (stereo not given) is lower in “activity change, negative = cytotoxic” value: -8.56% for the first, -18.5% for the second.

First: CNC(=O)c1c(I)c(NC(C)=O)c(I)c(C(=O)O)c1I
Second: CO/N=C(\C(=O)O)c1csc(NC(=O)CCl)n1
The “activity change, negative = cytotoxic” value of the first is higher: 30.1% for the first, 18.1% for the second.

Going from `C/C(=N\O)[C@@H](C)NCC(C)(C)CN[C@H](C)/C(C)=N/O` to `CC(=O)OCC[N+](C)(C)C`, the “activity change, negative = cytotoxic” value rises from -3.95% to -3.2%.

Compared with `CC(C)OP(=O)(CP(=O)(OC(C)C)OC(C)C)OC(C)C`, `COCCOCC(OC)OC` is higher in “activity change, negative = cytotoxic” value: -6.52% for the first, -0.791% for the second.

Going from `Cc1ccc2ccc(Cl)cc2n1` to `Clc1ccc2c(c1)Nc1ccccc1S2`, the “activity change, negative = cytotoxic” value rises from -2.49% to 1.87%.

First: CCCCCCCCCCCCCCCCCCN(C)C
Second: CC(C)=CCC/C(C)=C/CC/C(C)=C/CCC(=O)OC/C=C(\C)CCC=C(C)C
The “activity change, negative = cytotoxic” value of the first is lower: -15.2% for the first, 10.3% for the second.

First: CC(C)(C)C(O)/C=C/c1ccc2c(c1)OCO2 (stereo not given)
Second: O=C1Nc2cc(Cl)ccc2Oc2ccccc21
The “activity change, negative = cytotoxic” value of the first is higher: 2.75% for the first, -13.4% for the second.

Compared with `CCN(CC)CC(=O)OCC(=O)[C@@]1(O)CC[C@H]2[C@@H]3CCC4=CC(=O)CC[C@]4(C)[C@H]3[C@@H](O)C[C@@]21C`, `CC1(C)O[C@@H]2C[C@H]3[C@@H]4CCC5=CC(=O)C=C[C@]5(C)[C@@]4(F)[C@@H](O)C[C@]3(C)[C@]2(C(=O)CO)O1` is higher in “activity change, negative = cytotoxic” value: -8.02% for the first, 11.6% for the second.

Compared with `NC(=O)NC1N=C([O][Al])NC1=O` (stereo not given), `CCCOc1ccc2c(c1)CC[C@@H]1[C@@H]2CC[C@]2(C)C(OC)CC[C@@H]12` (stereo not given in full) is lower in “activity change, negative = cytotoxic” value: 0.0438% for the first, -4.34% for the second.

For `CCCCCCCCCCCCCCCCCCNC(=O)OC1CCN(C(=O)OC[C@H](COC(=O)N(Cc2cccc[n+]2CC)C(=O)c2ccccc2OC)OC)CC1`, the Potency was 23.7 µM (active).

For `CC(C)C(C)(C)C(C)(C)C(C)(C)S`, the “activity change, negative = cytotoxic” value was 13.3% [at 92.7 µM].
